The values below come from PubChem BioAssay (NCATS).

The subject of assay [1] is Zika virus NS2B-NS3 protease. The assay is described as follows: Primary screen GU AMC qHTS for Zika virus inhibitors (AID 1347154). Further: nearly all actives have a fitted effect of over 70% in size. Further: potency means the concentration at half of the fitted maximal effect.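 On activity change, negative = inhibition: 0% = no-inhibitor control and -100% = no-enzyme control.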 The following applies: Zika NS2B-NS3 unlinked protease, AMC fluorogenic substrate; series mostly up to 54.1 µM. Put shortly:
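Unlinked Zika NS2B hydrophilic domain–NS3 protease complex at 25 nM in 10 mM Tris-HCl pH 8.0, 0.01% Tween 20, with an AMC peptide substrate. Fluorescence change (340/450 nm) over 15 min at room temperature, normalized to controls, fitted to 4-parameter Hill.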
For orientation: qHTS replaces the single test concentration by a dilution series.

For assay [2], the target named is Lysine-specific demethylase 5B (Homo sapiens) (UniProt Q9UGL1). The assay is described as follows: Optimization screen for KDM5B Histone Demethylases FDH coupled qHTS against the LOPAC library (AID 1347166). Further: 0% is about no effect. The note with it: KDM5B demethylation, FDH-coupled NADH fluorescence (FDH is formaldehyde dehydrogenase); at 57.5 µM (top of the series). An outline of the steps:
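KDM5BDeltaAP (200nM final) preincubated 10 min with compound, then 12.5uM H3K4Me3, 25uM a-ketoglutarate, ascorbate, Fe(II), NAD+ and FDH added; 50mM HEPES pH 7.5, 0.01% Tween-20. NADH fluorescence (340/450 nm) change over 30 min, room temperature.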

The nature of assay [3]: Confirmatory screen NINDS Rhodamine qHTS for Zika virus inhibitors (AID 1347161). Further: nearly all actives have a fitted effect of over 60% in size. Further: potency means the concentration at half of the fitted maximal effect.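 On activity change, negative = inhibition: purified Zika NS2B-NS3 protease with linked NS2B cofactor domain and Rhodamine110 peptide substrate; plate controls were no-inhibitor control for no effect and no-enzyme control for full effect.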 The note with it: purified enzyme assay, Rhodamine110 substrate fluorescence, 15 min; series mostly up to 114 µM. An outline of the steps: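 Rhodamine110-peptide cleavage (1.5 µM substrate) by 25 nM linked NS2B-NS3 enzyme at pH 8.0 (Tris, Tween 20), after 15 min RT preincubation with compounds; 15-min fluorescence change normalized to controls and Hill-fitted.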

A short description of assay [4]: Vero cells viability qHTS for Zika virus inhibitors (AID 1347167). Further: potency means the concentration at half of the fitted maximal effect. The note with it: cytotoxicity counter-screen (Zika); series mostly up to 45.9 µM. Put shortly: (§1)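 Cells seeded at 2.5 x 10^5 cells/mL in DMEM with 4% FBS and attached overnight at 37 degrees C, then exposed to compound for 24 to 48 hours. Viability read as ATP content by CellTiter Glo luminescence.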

A short description of assay [5]: HepG2 cells viability qHTS for Zika virus inhibitors (AID 1347168). Further: on the % scale 0 is the no-effect control and ±100 the full control effect. The following applies: Zika counter-screen; series mostly up to 45.9 µM. An outline of the steps: as §1
Assay [6] deals with Zika virus NS2B-NS3 protease (linked). The assay is described as follows: 384 well plate NINDS AMC confirmatory qHTS for Zika virus inhibitors (AID 1347163). Further: nearly all actives have a fitted effect of over 50% in size. Further: potency means the concentration at half of the fitted maximal effect.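 On activity change, negative = inhibition: linked protease at 5 30 or 60 nM final depending on run; fluorescence of AMC released from Ac-VKTGKR-AMC peptide cleaved by the protease; top concentration of the series differs between compounds; 0% = no-inhibitor control and -100% = no-enzyme control.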 The note with it: Recombinant NS2B-NS3 protease, Ac-VKTGKR-AMC fluorescence; series mostly up to 100 µM. Put shortly: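 Linked NS2B-NS3 protease (final 5 nM, 30 nM or 60 nM) was preincubated with compounds (final up to 1 mM) for ~15 minutes. Ac-VKTGKR-AMC substrate (final 30 microM) then reacted for 25 minutes at room temperature in the dark. Fluorescence (ex 355/em 460 nm) was normalized to no-enzyme and no-inhibitor controls.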

Assay [7] has as its system Zika virus NS2B-NS3 protease (linked construct). In words: 384 well plate NINDS Rhodamine confirmatory qHTS for Zika virus inhibitors (AID 1347164). Further: potency means the concentration at half of the fitted maximal effect; nearly all actives have a fitted effect of over 65% in size. The note with it: rhodamine-110 peptide substrate fluorescence; series mostly up to 100 µM. Put shortly: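 Compounds are incubated about 15 minutes with linked protease (5, 30 or 60 nM final). Rhodamine 110-tagged Ac-LKRR substrate (10 microM final) is added and fluorescence measured after 25 minutes.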

Assay [8] shares this test system. The assay is described as follows: Primary screen NINDS Rhodamine qHTS for Zika virus inhibitors (AID 1347160). Further: on the % scale 0 is the no-effect control and ±100 the full control effect; nearly all actives have a fitted effect of over 55% in size. The note with it: purified NS2B-NS3 protease, Rhodamine110 substrate fluorescence; series mostly up to 227 µM. Put shortly:
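Purified linked NS2B-NS3 protease (NS2B hydrophilic domain joined to NS3 protease by flexible linker), 25 nM in 10 mM Tris-HCl pH 8.0, 0.01% Tween 20. Compounds titrated, 15 min preincubation at room temperature; 1.5 microM Rhodamine110 substrate, FITC fluorescence change over 15 min.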

A short description of assay [9]: Confirmatory screen GU Rhodamine qHTS for Zika virus inhibitors qHTS (AID 1347157). Further: potency means the concentration at half of the fitted maximal effect; nearly all actives have a fitted effect of over 70% in size. The note with it: purified enzyme assay, Rhodamine110 substrate fluorescence, 15 min; series mostly up to 114 µM. An outline of the steps: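 Compounds, tested up to 114 microM, were incubated for 15 minutes with 25 nM unlinked NS2B-NS3 protease at pH 8.0. Cleavage of 1.5 microM Rhodamine110 substrate was then followed by fluorescence for 15 minutes.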

The nature of assay [10]: ZIKV-mCherry secondary qHTS for Zika virus inhibitors (AID 1347158). Further: top concentration of the series differs between compounds. The note with it: Vero cells, ZIKV-mCherry infection imaging, 48-72 h; series mostly up to 49.2 µM. Put shortly: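 Vero, 5,000 cells/well, o/n 37 °C; cpd pin-transferred in DMSO; ZIKV-mCherry MOI 1, 48-72 h 37 °C; 32% PFA stock fix, Hoechst; imaged 10x DAPI/mCherry; mCherry+ threshold 450 RFU; % infection.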

Records with an inconclusive call do not appear. Values without a mark were called inactive. Active and inactive are the calls of the source. The call rests on the fitted dose curve; in most records, active means well fitted curve in the direction sought with a large enough effect; inconclusive means small, poorly fitted or top-dose-only effect, or another doubt; inactive means no such curve, though single readings can be large; an effect the other way counts as inactive or inconclusive.

Sequence of Lysine-specific demethylase 5B (Homo sapiens) (Q9UGL1 whole entry, looked up): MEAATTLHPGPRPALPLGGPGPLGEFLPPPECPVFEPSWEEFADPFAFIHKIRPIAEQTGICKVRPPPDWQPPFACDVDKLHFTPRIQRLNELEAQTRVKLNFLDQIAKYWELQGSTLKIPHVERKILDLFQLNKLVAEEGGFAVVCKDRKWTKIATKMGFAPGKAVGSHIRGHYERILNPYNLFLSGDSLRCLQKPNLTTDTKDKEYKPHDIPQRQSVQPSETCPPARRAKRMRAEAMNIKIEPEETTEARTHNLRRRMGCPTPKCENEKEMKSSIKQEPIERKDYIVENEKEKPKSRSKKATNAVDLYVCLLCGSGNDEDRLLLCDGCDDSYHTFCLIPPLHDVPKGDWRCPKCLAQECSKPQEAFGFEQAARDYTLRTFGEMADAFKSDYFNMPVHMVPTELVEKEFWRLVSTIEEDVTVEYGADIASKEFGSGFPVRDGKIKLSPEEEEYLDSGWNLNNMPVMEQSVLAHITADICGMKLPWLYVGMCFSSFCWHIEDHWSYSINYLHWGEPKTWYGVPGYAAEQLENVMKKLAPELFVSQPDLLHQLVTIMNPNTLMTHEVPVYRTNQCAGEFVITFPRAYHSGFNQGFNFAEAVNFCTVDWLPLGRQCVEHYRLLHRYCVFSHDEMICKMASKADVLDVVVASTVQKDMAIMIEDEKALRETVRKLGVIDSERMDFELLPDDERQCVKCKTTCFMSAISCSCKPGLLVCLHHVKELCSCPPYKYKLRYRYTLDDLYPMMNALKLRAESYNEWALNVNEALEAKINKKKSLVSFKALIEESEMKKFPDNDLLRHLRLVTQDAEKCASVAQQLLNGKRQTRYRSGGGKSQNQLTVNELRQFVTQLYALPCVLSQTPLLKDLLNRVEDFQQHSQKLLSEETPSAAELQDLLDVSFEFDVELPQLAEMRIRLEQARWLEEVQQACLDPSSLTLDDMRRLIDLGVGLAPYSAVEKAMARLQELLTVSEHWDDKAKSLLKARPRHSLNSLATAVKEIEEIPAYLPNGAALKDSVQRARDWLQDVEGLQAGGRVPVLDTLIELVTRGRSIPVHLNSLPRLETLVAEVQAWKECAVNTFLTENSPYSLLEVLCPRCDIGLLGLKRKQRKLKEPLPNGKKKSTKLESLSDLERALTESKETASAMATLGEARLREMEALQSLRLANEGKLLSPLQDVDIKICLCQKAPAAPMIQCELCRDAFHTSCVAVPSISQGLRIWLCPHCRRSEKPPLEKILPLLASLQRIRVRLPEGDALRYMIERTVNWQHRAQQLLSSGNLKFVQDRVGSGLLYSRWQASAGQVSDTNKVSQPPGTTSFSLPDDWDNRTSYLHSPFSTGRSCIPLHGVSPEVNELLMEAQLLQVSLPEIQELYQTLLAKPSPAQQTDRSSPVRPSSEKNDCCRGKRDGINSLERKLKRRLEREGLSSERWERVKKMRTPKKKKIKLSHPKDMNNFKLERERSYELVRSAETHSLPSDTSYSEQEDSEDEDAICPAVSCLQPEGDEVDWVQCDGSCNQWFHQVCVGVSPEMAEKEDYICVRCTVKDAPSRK

In the case of `O=c1[nH]c(=O)c2nc3ccccc3nc2[nH]1`, in assay [1], the Potency result was “inactive”.

Turning to `Oc1cc2c(cc1O)C(c1ccccc1)CNCC2` (stereo not drawn), the Potency entry in assay [1] was “inactive”.

As to `NC/C=C\C(=O)O`, the Potency result in assay [1] was “inactive”. For the same compound, the activity, negative = inhibition in assay [2] is 3.97%.

For the compound `O=c1[nH]c2ccccc2c2ccccc12`, the Potency entry in [1] was “inactive”.

As for `CC(=O)NNC(=O)N1Cc2ccccc2Oc2ccc(Cl)cc21`, in assay [1], the Potency entry was “inactive”. Further, the activity, negative = inhibition in assay [2] was -5.14%.

`O=C(O)C1=CCNCC1`: in [1], the Potency entry is “inactive”. Besides, the activity, negative = inhibition in assay [2] is -12.8%.

On to `COc1ccccc1N1CCN(CCCNc2c(C)c(=O)n(C)c(=O)n2C)CC1`, for which the Potency entry in assay [1], in [3] and in [4] was “inactive” throughout. Also, the activity, negative = inhibition in assay [2] was -1.72%. The call in assay [5] was inactive.

Turning to `CCCCCCCC/C=C\CCCCCCCC(=O)NCCc1ccc(O)c(O)c1`, the Potency was 16.8 µM (active) in assay [1]; 19.6 µM (active) in assay [3]; 1.12 µM (active) in assay [6]; 3.16 µM (active) in assay [7]; 8.27 µM (active) in assay [4]. The activity, negative = inhibition in assay [2] is -22.3%.

On to `C#CCn1c(=O)c2c(ncn2C)n(C)c1=O`, for which, in assay [1], the Potency entry is “inactive”. The activity, negative = inhibition in assay [2] is -2.26%.

As to `NS(=O)(=O)c1cccc2c1c([N+](=O)[O-])cc1nc(O)c(O)nc12`, the Potency result in assay [1] is “inactive”.

`CC(=O)NCCc1c[nH]c2ccc(O)cc12`: in assay [1], the Potency result is “inactive”. For the same compound, the compound was called inactive in assay [8]. Besides, the activity, negative = inhibition in assay [2] was -23.2%.

With `Nc1nc2ccc(Cl)cc2c2nc(-c3ccco3)nn12`, the Potency result in assay [1], in [6] and in [4] was “inactive” each time. The result in [5] was inactive.

Turning to `Cn1c(=O)c2[nH]c(C3CCCC3)nc2n(C)c1=O`, the Potency result in assay [1] was “inactive”.

Consider `c1ccc2nc(C3=NCCN3)ccc2c1`, for which, in assay [1], the Potency entry is “inactive”.

Consider `CCCCCC(O)CCCC(=O)O` (stereo not drawn), for which the Potency result in assay [1] is “inactive”. Moreover, the activity, negative = inhibition in assay [2] is -6.03%.

For the compound `COc1cc(C(O)C(=O)O)ccc1O` (stereo not drawn), the Potency result in [1] was “inactive”. In addition, the activity, negative = inhibition in [2] was -6.83%.

On to `Cc1nc(N=Nc2ccc(S(=O)(=O)O)cc2S(=O)(=O)O)c(COP(=O)(O)O)c(C=O)c1O`, for which the Potency result in [1] and in [10] was “inactive” in each case. The Potency in assay [9] is 7.94 µM (active); in assay [6] it was 39.8 µM (active); in assay [7], 3.98 µM (active). Further, the activity, negative = inhibition in assay [2] was -11.6%.

Turning to `COC(=O)[C@H](NC(=O)c1cc(-c2ccccc2)nc2ccccc12)c1ccccc1`, the Potency result in assay [1] is “inactive”.

With `O=C1Nc2ccc(I)cc2/C1=C/c1cc(Br)c(O)c(Br)c1`, the Potency result in assay [1] was “inactive”. The Potency in assay [6] was 89.1 µM (active); in assay [7], 2.51 µM (active). In addition, the activity, negative = inhibition in assay [2] was -25%.

Take `CCSC(=N)N`: the Potency entry in [1] was “inactive”. The activity, negative = inhibition in [2] was -5.42%.

Regarding `CCCCCC[C@@H]([C@@H](C)O)n1cnc2c(N)ncnc21`, the Potency entry in assay [1] is “inactive”. For the same compound, in assay [2], the activity, negative = inhibition was -6.57%.

`S=C(S)N1CCCC1`: the Potency entry in assay [1] is “inactive”.

With `CNc1cc(NS(=O)(=O)c2ccc(N)cc2)nc(NC)n1`, the Potency result in assay [1] was “inactive”.

On to `O=C1Cc2c([nH]c3ccc(Br)cc23)-c2ccccc2N1`, for which the Potency entry in [1] was “inactive”. Further, in assay [2], the activity, negative = inhibition is -26.8%.

For the compound `CCCc1c(OCCCOc2ccc(OCC(=O)O)cc2)ccc(C(C)=O)c1O`, the Potency result in [10] and in [4] was “inactive” throughout. Also, the results for the Potency in assay [3], in assay [6] and in [7] were 3.5 µM (active), 355 µM (active) and 50.1 µM (active), respectively. The activity, negative = inhibition in assay [2] was -6.32%. Moreover, in [5], the result was inactive.

For `CC(C)Cn1c(=O)n(C)c(=O)c2[nH]cnc21`, the Potency result in assay [1] was “inactive”. Besides, in assay [2], the activity, negative = inhibition is -4.21%.

Take `COCc1nc2c([nH]1)c(=O)n(C)c(=O)n2CC(C)C`: the Potency entry in [1] was “inactive”. The activity, negative = inhibition in assay [2] is -5.87%.

With `CN[C@H](CC(=O)O)C(=O)O`, in assay [1], the Potency result is “inactive”. Also, the activity, negative = inhibition in assay [2] is -14.8%.

Take `Cn1c(=O)[nH]c2ncn(C)c2c1=O`: the Potency entry in assay [1] is “inactive”. Besides, the activity, negative = inhibition in assay [2] was -3.98%.

As for `CC[N+](CC)(CC)CC(=O)Nc1c(C)cccc1C`, the Potency result in [1] was “inactive”. Moreover, in assay [2], the activity, negative = inhibition is -1.53%.

For the compound `Cc1nc(N=Nc2cc(S(=O)(=O)O)c3cc([N+](=O)[O-])cc(S(=O)(=O)O)c3c2)c(COP(=O)(O)O)c(C=O)c1O`, in assay [10], the Potency entry is “inactive”. Also, in assay [6], the Potency is 31.6 µM (active). The activity, negative = inhibition in assay [2] is -12.7%.

In the case of `Cc1cccc(C(=O)NCN2CCN(c3ccccc3C#N)CC2)c1`, the Potency entry in [1] and in assay [4] was “inactive” each time. The call in [5] was inactive.

For `NC(N)=NC(N)=Nc1cccc(Cl)c1`, in assay [1], the Potency entry is “inactive”. Also, in assay [2], the activity, negative = inhibition was -3.11%.

For the compound `NC1C=CC=C(C(=O)O)C1` (stereo not drawn), the Potency result in assay [1] was “inactive”. Moreover, the activity, negative = inhibition in [2] was -9.6%.

Consider `CCCCCCCCCCCCCCCCCCOC[C@H](COP(=O)([O-])OCC[N+](C)(C)C)OC`, for which the activity change, negative = inhibition in assay [1] was 2.23% [at 6.83 µM]. In addition, the activity, negative = inhibition in [2] was 1.42%.

Turning to `CC(C)(C)c1cc(/C=C(\C#N)C(N)=S)cc(C(C)(C)C)c1O`, the Potency entry in assay [1] is “inactive”. In [2], the activity, negative = inhibition is -26.1%.

Regarding `CCCN(CCc1ccccc1)C1CCc2c(O)cccc2C1` (stereo not drawn), the Potency result in [1] is “inactive”. For the same compound, the activity, negative = inhibition in assay [2] was -0.152%.

`O=C(O)Cc1c[nH]c2ccc(O)cc12`: in [8], the compound was classed as inactive.

Turning to `COC(=O)C1=C(C)NC(C)=C([N+](=O)[O-])C1c1ccccc1C(F)(F)F` (stereo not drawn), in assay [1], the Potency entry was “inactive”. For the same compound, the activity, negative = inhibition in assay [2] was -5.36%.

For `CCn1c(=O)[nH]c2cc(Cl)c(Cl)cc21`, the Potency entry in assay [1] was “inactive”. In [2], the activity, negative = inhibition was -0.178%.
